About 7,900 targets were measured; listed, in parts, are those with a hit and a random draw of the rest. About 0.6% of all pairs of compound and target were hits.

Chain of UniProt Q6N075 (Q6N075 whole entry, looked up): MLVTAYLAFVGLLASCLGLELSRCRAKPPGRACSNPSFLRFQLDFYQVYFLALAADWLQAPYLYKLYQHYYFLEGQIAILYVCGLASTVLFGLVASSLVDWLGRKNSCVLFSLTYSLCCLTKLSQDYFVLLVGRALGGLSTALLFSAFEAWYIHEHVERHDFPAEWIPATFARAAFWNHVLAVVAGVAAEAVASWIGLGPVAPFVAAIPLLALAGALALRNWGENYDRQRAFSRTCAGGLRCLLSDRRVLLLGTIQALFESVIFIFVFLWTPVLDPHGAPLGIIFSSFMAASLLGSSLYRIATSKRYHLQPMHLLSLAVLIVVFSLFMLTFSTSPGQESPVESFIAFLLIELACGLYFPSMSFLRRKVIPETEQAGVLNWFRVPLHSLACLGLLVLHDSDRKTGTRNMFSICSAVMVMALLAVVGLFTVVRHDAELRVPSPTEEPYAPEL
Chain of UniProt Q8IW41 (Q8IW41 whole entry, looked up): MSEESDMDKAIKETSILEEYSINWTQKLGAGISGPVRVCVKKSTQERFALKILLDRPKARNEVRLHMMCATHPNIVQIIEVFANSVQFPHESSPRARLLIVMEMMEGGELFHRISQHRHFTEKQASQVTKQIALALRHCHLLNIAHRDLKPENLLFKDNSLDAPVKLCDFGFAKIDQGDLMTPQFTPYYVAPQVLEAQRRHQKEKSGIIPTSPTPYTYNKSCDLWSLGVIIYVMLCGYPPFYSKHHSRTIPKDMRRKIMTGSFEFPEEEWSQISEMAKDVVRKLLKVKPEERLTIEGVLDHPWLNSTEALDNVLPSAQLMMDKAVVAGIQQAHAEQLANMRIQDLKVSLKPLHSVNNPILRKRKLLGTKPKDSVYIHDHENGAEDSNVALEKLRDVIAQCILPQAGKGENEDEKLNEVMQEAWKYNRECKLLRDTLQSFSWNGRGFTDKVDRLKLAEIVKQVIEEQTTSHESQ
Chain of UniProt P48449 (P48449 whole entry, looked up): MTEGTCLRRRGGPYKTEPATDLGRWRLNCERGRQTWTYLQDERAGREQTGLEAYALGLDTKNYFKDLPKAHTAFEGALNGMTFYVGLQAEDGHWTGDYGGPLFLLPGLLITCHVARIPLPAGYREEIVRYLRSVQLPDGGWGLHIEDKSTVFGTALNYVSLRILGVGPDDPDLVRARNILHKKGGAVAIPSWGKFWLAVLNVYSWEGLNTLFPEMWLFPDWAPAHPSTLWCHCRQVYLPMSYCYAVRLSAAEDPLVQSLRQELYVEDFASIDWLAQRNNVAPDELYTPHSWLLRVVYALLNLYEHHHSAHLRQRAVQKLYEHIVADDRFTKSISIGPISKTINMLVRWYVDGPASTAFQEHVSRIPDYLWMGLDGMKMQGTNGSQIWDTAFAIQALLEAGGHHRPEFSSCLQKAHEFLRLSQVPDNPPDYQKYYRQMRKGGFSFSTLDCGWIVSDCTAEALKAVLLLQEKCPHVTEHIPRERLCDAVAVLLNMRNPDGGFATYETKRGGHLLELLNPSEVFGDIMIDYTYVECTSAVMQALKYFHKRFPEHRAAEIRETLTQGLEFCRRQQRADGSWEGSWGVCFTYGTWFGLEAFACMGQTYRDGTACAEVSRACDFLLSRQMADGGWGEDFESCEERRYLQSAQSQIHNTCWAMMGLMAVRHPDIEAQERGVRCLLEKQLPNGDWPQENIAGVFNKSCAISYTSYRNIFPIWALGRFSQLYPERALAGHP
Chain of UniProt Q8N108 (Q8N108 whole entry, looked up): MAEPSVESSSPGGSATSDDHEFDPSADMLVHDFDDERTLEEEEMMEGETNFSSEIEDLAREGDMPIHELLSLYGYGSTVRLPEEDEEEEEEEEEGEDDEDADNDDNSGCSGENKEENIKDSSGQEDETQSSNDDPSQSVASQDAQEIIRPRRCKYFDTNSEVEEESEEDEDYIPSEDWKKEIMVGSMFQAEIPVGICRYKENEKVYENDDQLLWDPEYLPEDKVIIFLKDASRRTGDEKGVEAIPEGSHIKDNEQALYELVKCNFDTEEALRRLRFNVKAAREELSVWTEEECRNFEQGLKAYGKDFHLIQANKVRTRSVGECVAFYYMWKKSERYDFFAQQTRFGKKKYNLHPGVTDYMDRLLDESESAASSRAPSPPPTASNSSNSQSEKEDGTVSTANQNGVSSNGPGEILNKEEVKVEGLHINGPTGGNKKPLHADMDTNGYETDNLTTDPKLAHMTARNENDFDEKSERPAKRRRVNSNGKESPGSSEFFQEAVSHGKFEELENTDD
Chain of UniProt P01116 (P01116 whole entry, looked up): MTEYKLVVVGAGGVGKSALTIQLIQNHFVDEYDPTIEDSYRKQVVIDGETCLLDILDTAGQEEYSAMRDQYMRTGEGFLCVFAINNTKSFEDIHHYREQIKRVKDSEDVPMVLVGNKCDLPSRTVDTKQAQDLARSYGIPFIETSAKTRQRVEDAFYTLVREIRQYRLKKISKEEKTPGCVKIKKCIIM
Chain of UniProt Q71RC2 (Q71RC2 whole entry, looked up): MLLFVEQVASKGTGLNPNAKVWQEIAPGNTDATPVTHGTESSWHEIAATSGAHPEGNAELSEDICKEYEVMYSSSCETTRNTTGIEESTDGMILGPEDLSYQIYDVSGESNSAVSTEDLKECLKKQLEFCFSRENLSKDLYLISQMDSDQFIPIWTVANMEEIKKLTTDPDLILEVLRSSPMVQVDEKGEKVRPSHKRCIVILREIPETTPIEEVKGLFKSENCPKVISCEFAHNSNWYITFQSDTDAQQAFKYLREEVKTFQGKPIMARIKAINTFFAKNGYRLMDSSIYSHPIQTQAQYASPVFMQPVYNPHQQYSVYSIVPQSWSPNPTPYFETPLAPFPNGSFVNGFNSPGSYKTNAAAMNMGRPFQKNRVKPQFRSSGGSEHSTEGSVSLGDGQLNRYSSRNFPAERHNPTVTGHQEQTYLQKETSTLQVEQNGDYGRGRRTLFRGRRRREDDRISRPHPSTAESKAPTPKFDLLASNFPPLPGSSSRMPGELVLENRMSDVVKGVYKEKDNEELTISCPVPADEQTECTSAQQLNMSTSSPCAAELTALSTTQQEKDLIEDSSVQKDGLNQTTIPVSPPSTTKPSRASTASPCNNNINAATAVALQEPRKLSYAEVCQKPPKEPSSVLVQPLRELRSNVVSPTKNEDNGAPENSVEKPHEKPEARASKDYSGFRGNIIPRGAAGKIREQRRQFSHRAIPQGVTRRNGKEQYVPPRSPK
Chain of UniProt Q9HCC0 (Q9HCC0 whole entry, looked up): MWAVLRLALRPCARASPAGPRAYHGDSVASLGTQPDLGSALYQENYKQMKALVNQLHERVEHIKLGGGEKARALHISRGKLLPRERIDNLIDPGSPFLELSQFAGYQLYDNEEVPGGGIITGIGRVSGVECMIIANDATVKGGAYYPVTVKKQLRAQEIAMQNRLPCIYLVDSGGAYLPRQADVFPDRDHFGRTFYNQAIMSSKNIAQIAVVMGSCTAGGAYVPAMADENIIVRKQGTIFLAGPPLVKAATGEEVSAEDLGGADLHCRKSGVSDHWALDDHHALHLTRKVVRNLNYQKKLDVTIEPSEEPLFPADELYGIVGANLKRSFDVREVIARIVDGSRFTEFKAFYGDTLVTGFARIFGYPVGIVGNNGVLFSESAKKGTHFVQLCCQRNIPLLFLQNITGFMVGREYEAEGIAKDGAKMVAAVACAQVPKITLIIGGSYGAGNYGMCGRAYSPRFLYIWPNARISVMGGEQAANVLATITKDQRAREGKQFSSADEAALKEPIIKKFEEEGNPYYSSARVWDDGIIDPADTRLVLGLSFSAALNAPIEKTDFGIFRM
Chain of UniProt P23368 (P23368 whole entry, looked up): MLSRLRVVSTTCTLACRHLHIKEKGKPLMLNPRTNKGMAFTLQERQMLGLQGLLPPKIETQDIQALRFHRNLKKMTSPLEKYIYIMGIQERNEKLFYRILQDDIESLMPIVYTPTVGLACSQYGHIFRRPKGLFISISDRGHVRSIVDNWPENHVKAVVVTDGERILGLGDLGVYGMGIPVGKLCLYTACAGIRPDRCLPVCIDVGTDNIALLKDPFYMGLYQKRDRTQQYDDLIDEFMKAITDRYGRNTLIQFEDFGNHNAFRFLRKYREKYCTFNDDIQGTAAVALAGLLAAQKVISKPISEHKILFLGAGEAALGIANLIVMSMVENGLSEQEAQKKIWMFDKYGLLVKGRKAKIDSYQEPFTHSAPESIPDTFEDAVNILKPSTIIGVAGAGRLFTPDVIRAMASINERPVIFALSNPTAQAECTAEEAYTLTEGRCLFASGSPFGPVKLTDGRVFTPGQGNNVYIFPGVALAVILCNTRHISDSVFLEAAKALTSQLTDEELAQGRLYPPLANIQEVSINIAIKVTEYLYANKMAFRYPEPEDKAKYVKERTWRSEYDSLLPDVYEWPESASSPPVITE
Chain of UniProt Q9H0C8 (Q9H0C8 whole entry, looked up): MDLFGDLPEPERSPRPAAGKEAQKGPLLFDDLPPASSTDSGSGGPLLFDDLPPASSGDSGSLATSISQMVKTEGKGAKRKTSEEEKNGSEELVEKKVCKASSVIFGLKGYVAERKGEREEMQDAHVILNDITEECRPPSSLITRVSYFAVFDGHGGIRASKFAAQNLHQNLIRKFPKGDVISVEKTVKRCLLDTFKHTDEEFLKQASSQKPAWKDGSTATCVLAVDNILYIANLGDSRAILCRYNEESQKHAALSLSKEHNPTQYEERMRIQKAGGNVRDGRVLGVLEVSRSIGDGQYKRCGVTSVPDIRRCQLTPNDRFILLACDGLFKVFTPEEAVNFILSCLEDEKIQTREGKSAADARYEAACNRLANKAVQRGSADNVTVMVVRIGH
Chain of UniProt Q8WV07 (Q8WV07 whole entry, looked up): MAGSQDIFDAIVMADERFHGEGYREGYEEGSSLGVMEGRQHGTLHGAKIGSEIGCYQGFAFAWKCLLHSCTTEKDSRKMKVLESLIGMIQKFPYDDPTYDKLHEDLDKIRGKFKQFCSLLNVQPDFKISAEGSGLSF

Compound in the experiment: C1=CC(=C(C=C1Cl)C2=NC3=NC=CN=C3C(=N2)NC4=CC=NC=C4)F
The experiment in a line: log2 fold change, soluble protein after heating vs DMSO (PISA); higher = thermal stabilisation; K562 cells, 10 uM, 30 min; active = over 0.2 and 3.5 SD of the protein, either way, in both replicates (recomputed). In a few lines: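 K562 cells at 2×10^6 cells/mL were exposed to 10 μM compound for 30 min, then aliquots were heated for 3 min across 48°C-58°C, pooled, and extracted in PBS containing 0.5% NP-40 at 4°C. The supernatant after 21,000xg for 90 min was taken as soluble protein and measured by TMTpro 16plex LC-MS/MS with channel sums equalised. Thermal stability is reported relative to control samples, with values from duplicates. Fold changes are given on a log2 scale.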
For KPNA6 (UniProt O60684), the log2 fold change was -0.068 (inactive). The same measure for KDM3B (UniProt Q7LBC6): 0.083 (inactive); for LMBRD2 (UniProt Q68DH5): 0.097 (inactive); for ME2 (UniProt P23368): 0.01 (inactive). In the case of ILKAP (UniProt Q9H0C8) it was 0.071 (inactive).

Regarding MFN2 (UniProt O95140), the log2 fold change was 0.007 (inactive). In the case of INPP5B (UniProt P32019) it was 0.071 (inactive). For LARP1 (UniProt Q6PKG0), the log2 fold change is -0.11 (inactive). In the case of MIER1 isoform 12 (UniProt Q8N108) it was 0.016 (inactive); in that of L2HGDH (UniProt Q9H9P8), 0.009 (inactive); in that of KRAS isoform 2 (UniProt P01116), 0.006 (inactive).

LTO1 (UniProt Q8WV07): the log2 fold change was 0.032 (inactive). The same measure for MFN1 (UniProt Q8IWA4): 0.042 (inactive). In the case of IKZF1 (UniProt Q13422) it was -0.008 (inactive); in that of MAP3K7 (UniProt O43318), -0.067 (inactive); in that of KIF3A (UniProt Q9Y496), -0.069 (inactive). In the case of IMMT isoform 4 (UniProt Q16891) it was 0.057 (inactive); in that of LDLR (UniProt P01130), -0.04 (inactive); in that of LMNA (UniProt P02545), 0.009 (inactive). On to MAGI1 (UniProt Q96QZ7), for which the log2 fold change is -0.083 (inactive).

Consider MAP3K4 isoform 2 (UniProt Q9Y6R4), for which the log2 fold change is 0.036 (inactive). The same measure for IWS1 (UniProt Q96ST2): 0.091 (inactive); for INTS5 (UniProt Q6P9B9): -0.403 (active); for KLHDC4 (UniProt Q8TBB5): -0.174 (inactive). The same measure for LSS (UniProt P48449): -0.029 (inactive); for MAN2B2 (UniProt Q9Y2E5): -0.008 (inactive); for KHDC4 (UniProt Q7Z7F0): 0.009 (inactive). In the case of MCCC2 (UniProt Q9HCC0) it was 0.03 (inactive). As for MAPKAPK5 (UniProt Q8IW41), the log2 fold change is 0.024 (inactive). In the case of JMJD6 isoform 3 (UniProt Q6NYC1) it was 0.039 (inactive); in that of LARP4B (UniProt Q92615), -0.042 (inactive). As for LEO1 (UniProt Q8WVC0), the log2 fold change was 0.194 (inactive). Regarding KDM1A isoform 2 (UniProt O60341), the log2 fold change was 0.006 (inactive). The same measure for MFSD5 isoform 2 (UniProt Q6N075): 0.041 (inactive); for ITIH4 (UniProt Q14624): 0.029 (inactive). Consider LARP4 isoform 4 (UniProt Q71RC2), for which the log2 fold change is -0.123 (inactive).

As for LTV1 (UniProt Q96GA3), the log2 fold change is -0.275 (inactive). The same measure for LIAS (UniProt O43766): 0.011 (inactive).

(Values after the supplement of paper PMC10849652.)
